Each structure is given as a SMILES string. Out of some 640,000 compounds screened, about 9,300 (1.5%) were called active. No stated cut-off is given here; in the data, active means inhibition above about 32%; inactive means the rest. What follows is part of a selection rich in actives, with near analogues and random picks from the rest.

As a reminder, the inhibition is the relative decrease from the control value, in per cent.

This test in a line: TEAD-YAP interaction inhibition, primary screen, TEAD-YAP interaction inhibitor project, luminescence, HEK-TIYL cells (AID 1259422).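 Further: 0% = median of test compound wells and 100% = reference inhibitor wells.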 Conditions: TEAD-Gal4/YAP UAS-luciferase luminescence, at 9.12 µM, hits give high values.
For the compound `CCOC(=O)/C(N=Nc1cc(C(=O)O)cc(C(=O)O)c1)=C(\C)O`, the inhibition is 8.94% (inactive).

Regarding `O=C(CC(O)(C(F)(F)F)C(F)(F)F)Nc1ccc(Cl)c(Cl)c1`, the inhibition is 58.9% (active). Under `Cc1ccc(C(NC(=O)Cc2ccccc2)c2ccc3cccnc3c2O)cc1` (centres undefined) stands 82.5% (active); under `O=c1c(C=Nc2ccc(Cl)cc2)c(Nc2ccccc2)nc2ccccn12`, -17.1% (inactive); under `CCN(CC)C(=O)CSc1nc2ccsc2c(=O)n1CCc1ccccc1`, 16.3% (inactive). As for `CCCOc1ccc(N2C(=O)CC(N(CCC34CC5CC(CC(C5)C3)C4)C(C)=O)C2=O)cc1` (centres undefined), the inhibition was 1.87% (inactive). For the compound `O=C(Nc1cccc2ncccc12)c1sc2ccccc2c1Cl`, the inhibition was -3.37% (inactive). Under `Cc1cccc(-n2c(SCC(=O)NNC(=O)c3ccco3)nnc2-c2cccnc2)c1C` stands -0.49% (inactive); under `CCn1c(=O)cc(SCC(=O)Nc2cccc([N+](=O)[O-])c2C)c2ccccc21`, -12.2% (inactive); under `O=C1c2ccc(Br)cc2C(=O)N1CNc1cccc(F)c1`, 2.19% (inactive). As to `COC(=O)CCC(=O)N1CCC(Oc2ccc(C(=O)NCCc3ccccc3)cc2)CC1`, the inhibition was 5.68% (inactive). For the compound `Nc1c(C(=O)Nc2cccc(C(=O)O)c2)sc2nc3c(cc12)CCCCC3`, the inhibition is -17.2% (inactive).

For `O=C(Nc1ccc(N2CCOCC2)cc1)c1csc(Nc2ccc(-n3ccnc3)cc2)n1`, the inhibition is 17.6% (inactive). `Cc1ccccc1-n1c(C)cc(/C=C2\NC(=O)NC2=O)c1C`: the inhibition is 57.4% (active). In the case of `O=S(=O)(c1ccc2c(c1)OCCCO2)N1CCCc2ccccc21` it was 63.8% (active); in that of `CN1N=C(C(F)(F)F)/C(=N/OC(=O)c2ccc(Cl)cc2Cl)C1=O`, 6.23% (inactive); in that of `CCN1CCN(c2ncc(C(=O)Nc3ccc(OC)c(Cl)c3)c3ccccc23)CC1`, -15.1% (inactive). Under `CCCNC(=O)Cn1c(=O)oc2cc(Cl)ccc21` stands 1.41% (inactive); under `CCc1ccc2oc(-c3ccc(NC(=O)c4ccccc4[N+](=O)[O-])cc3)nc2c1`, -50.9% (inactive).

Take `Cc1cc(OC2CCN(C(=O)c3ccc4[nH]ncc4c3)CC2)ncc1Cl`: the inhibition was 6.71% (inactive). In the case of `COC(=O)CSc1nnc(-c2cccc(OC)c2)n1C` it was 8.2% (inactive). Under `Cc1c(Cl)cccc1NC(=O)c1cnn2c(C(F)(F)F)cc(-c3ccco3)nc12` stands 0.28% (inactive); under `CCOc1cc2c(cc1OCC)N(CC)/C(=C\C=O)S2`, -11.6% (inactive). In the case of `Cc1nonc1CN(C)C(=O)c1cc(COc2cccc(C(F)(F)F)c2)on1` it was -10.6% (inactive); in that of `CCCN(CCC)S(=O)(=O)c1ccc2[nH]c(=O)ccc2c1`, -11.6% (inactive). For `CSc1sc(SC)c(CO)c1CO`, the inhibition is -4.01% (inactive). As to `CCCCOC(=O)c1cccc(NC(=O)COc2ccc(C)c(C)c2)c1`, the inhibition is -33.7% (inactive).

As for `CC(C)=NOC(=O)CCS(=O)(=O)c1nc(-c2cccs2)cc(C(F)(F)F)n1`, the inhibition is -33.7% (inactive). Under `CN1CCN(c2ccc(-c3cc(NCCOc4ccccc4)nc(N)n3)cc2)CC1` stands 23.1% (inactive).

With `O=[N+]([O-])c1cccc(S(=O)(=O)NNc2ccccc2)c1`, the inhibition was 2.84% (inactive). Under `COc1cc(-c2cnn3c(N4CCOCC4)ccnc23)cc(OC)c1OC` stands 76.6% (active). As to `Cc1cc(-c2nc3cc(N)ccc3o2)ccc1Br`, the inhibition was 1.99% (inactive).

On to `CC(=O)c1ccc(N2CCN(C(=O)Cn3ncc4c3-c3cc(C)ccc3OC4)CC2)cc1`, for which the inhibition is -3.87% (inactive).

Regarding `C=CCn1c(SCC(=O)N2CCOCC2)nc2scc(-c3ccccc3Cl)c2c1=O`, the inhibition was 49.9% (active).

With `CNC(=O)c1ccccc1Nc1nc(Nc2ccc(-n3cnc(-c4ccc(C)nc4)n3)cc2)ncc1Cl`, the inhibition was 8.52% (inactive).

As to `O=C(Cc1c(F)cccc1Cl)Nc1cc(C(=O)Nc2cccc(C(F)(F)F)c2)ccc1N1CC2CC(C1)c1cccc(=O)n1C2` (centres undefined), the inhibition is 2.29% (inactive). With `COC(=O)c1sc(NC(=O)c2ccncc2)c(C#N)c1C`, the inhibition is -4% (inactive).

For `Oc1c(C(Nc2ccccn2)c2cccnc2)ccc2cccnc12` (centres undefined), the inhibition is 14.9% (inactive). Under `CCC(=O)N1c2ccccc2C2=C(SC(C(=O)OC)=C(C(=O)OC)C23SC(C(=O)OC)=C(C(=O)OC)S3)C1(C)C` stands 3.65% (inactive); under `Cc1cc(C)nc(SCC(=O)Nc2cc(C(=O)O)cc([N+](=O)[O-])c2)n1`, -2.98% (inactive). Under `CCC(=O)N[C@@H]1c2ccccc2C2(CCN(Cc3cn[nH]c3-c3ccccc3)CC2)[C@H]1OC` stands -3.33% (inactive); under `COc1ccc(C(=O)/C=C/Nc2ccccn2)cc1`, 53.5% (active); under `Nc1nc(Nc2ccc(N3CCOCC3)cc2)cc(-c2ccc3[nH]ccc3c2)n1`, -4.34% (inactive). In the case of `CCOc1ccccc1NC(=O)c1ccc(F)c(S(=O)(=O)N2CCCC2)c1` it was -2.89% (inactive); in that of `O=[N+]([O-])/C=C/c1ccc2c(ccn2Cc2ccccc2)c1`, 33.9% (active).

`OC[C@@H]1CCCN1c1ccnc2c(-c3cccc4ccccc34)cnn12`: the inhibition was -40.1% (inactive). In the case of `NC(=O)c1ccc(N=Cc2cccc(O)c2O)cc1` it was -12.1% (inactive); in that of `Cc1ccc2oc(-c3ccc(C)c(NC(=O)c4ccc([N+](=O)[O-])o4)c3)nc2c1`, -28.6% (inactive); in that of `Fc1ccc(CNc2ccnc3c(-c4ccsc4)cnn23)cc1`, -14.1% (inactive). Consider `CCOc1ccccc1OCC(=O)Nc1ccc(C(=O)O)cc1`, for which the inhibition is 4.66% (inactive). As for `COCC1=C(C(=O)OC)C(c2ccc(Cl)cc2Cl)n2ncnc2N1` (centres undefined), the inhibition was -3.21% (inactive). Under `O=C1CCCN1CCCNc1nc(Nc2ccc(-n3ccnc3)cc2)nc2c1ncn2CCN1CCCC1=O` stands 4.85% (inactive); under `O=C1CS(=O)(=O)C(c2ccccc2[N+](=O)[O-])N1c1ccc(Oc2ccc(Cl)cc2)cc1` (centres undefined), 11.6% (inactive); under `OCCC1CCCCN1c1ccnc2c(-c3ccc(F)c(Cl)c3)cnn12` (centres undefined), 41.4% (active). Under `COc1ccc(-c2nc(NCCOc3ccccc3)nc(OC)n2)cc1` stands -21.8% (inactive). In the case of `CCOc1ccc(/C=N/NC(=O)c2cc(-c3cccs3)[nH]n2)cc1` it was -4.12% (inactive); in that of `COc1ccc(-c2nc(NCCO)c3ncn(-c4ccsc4)c3n2)cn1`, 41.7% (active); in that of `CCNc1nc(C)cc(Nc2ccc(N3CCOCC3)cc2)n1`, 1.76% (inactive).

On to `CN(C)C(=O)c1cc(-c2cn[nH]c2)ccc1NC(=O)OCc1ccccc1`, for which the inhibition is -2.11% (inactive). In the case of `COc1ccc(-c2cn3ccc(C)cc3n2)cc1F` it was 78.7% (active). As for `COc1ccc(C)c(Cn2c(-c3nonc3N)nc3ccccc32)c1`, the inhibition is 53.5% (active). For `O=C(O)c1ccc(-n2cccc2)cc1O`, the inhibition is 32.4% (active). Turning to `O=C(c1nc2ccc(Cl)cn2c1CNCCn1cccn1)N1CCc2ccccc2C1`, the inhibition was 7.89% (inactive).

`CCOc1ccc(C2C(C(=O)NC)=C(C)Nc3nc4ccccc4n32)cc1OC` (centres undefined): the inhibition was -6.37% (inactive). In the case of `Cc1cc(C)c(OCCn2c(-c3ccc(Cl)cc3)nc3ccccc3c2=O)c(C)c1`, the inhibition was -10.6% (inactive). Under `Cc1cc(N2CCCC2)nc2ccc(NC(=S)NCC3CCCO3)cc12` (centres undefined) stands -6.91% (inactive); under `COc1ccc(C2/C(=C(\O)c3ccc(C)cc3)C(=O)C(=O)N2c2c(C)n(C)n(-c3ccccc3)c2=O)cc1` (centres undefined), -7.88% (inactive); under `Cc1ccc2nc3nc4c(C)cccc4c(N)c3cc2c1`, 43.1% (active). In the case of `COc1ccc(CNC(=O)Nc2ccc(OC)cc2OC)cc1` it was 0.36% (inactive). Under `CCOC(=O)c1ccc2c(c1)C(=O)N(c1ccc3ccccc3c1)C2=O` stands -2.85% (inactive); under `COc1ccccc1N1CCN(S(=O)(=O)c2ccccc2[N+](=O)[O-])CC1`, 13% (inactive); under `CN(c1ccc(C(=O)Nc2cc(F)cc(F)c2)cc1[N+](=O)[O-])C1CCCCC1`, -5.53% (inactive). `CCN1/C(=C/c2ccc3cc(C)ccc3[n+]2CC)Sc2ccc(-c3ccccc3)cc21`: the inhibition was 88.8% (active). In the case of `Cc1cc(C)nc(NC(N)=NCCC(C)C)n1` it was 6.21% (inactive). In the case of `S=c1[nH]c(-c2ccc(Cl)cc2)cn1-c1cccc(Cl)c1` it was -6.64% (inactive). In the case of `C/C(CC(=O)Nc1cccc2ccccc12)=N\NC(=O)c1cccnc1` it was -13.7% (inactive). `COc1ccc(Cl)cc1NC(=O)CC1C(=O)NCCN1C(=S)Nc1ccccc1` (centres undefined): the inhibition is 2.46% (inactive).

As to `Cc1ncccc1-c1ncn(-c2ccc(Nc3nccc(-c4cc(F)cc(N5CCOCC5)c4)n3)cc2)n1`, the inhibition was -3.6% (inactive). Regarding `CC(C)c1ccc(S(=O)(=O)N2CCN(C(=O)/C=C/c3ccccc3)CC2)cc1`, the inhibition is 5.06% (inactive). For the compound `CC1CCCC(NC(=O)C2N(C3CCCC(C)C3C)C(=O)C3C(C(=O)Nc4cccc(Cl)c4)C4C=CC32O4)C1C` (centres undefined), the inhibition is -7.64% (inactive). In the case of `O=C(N/N=C/c1cc(Br)ccc1O)c1cc(Br)ccc1O` it was -12% (inactive); in that of `COc1ccc(Cl)cc1Nc1ncnc2c1c(-c1ccccc1)cn2-c1ccc(C)cc1`, -0.75% (inactive); in that of `CCOC(=O)c1c(NC(=O)c2cc(OC)c(OC)c(OC)c2)sc(C(=O)N2CCCC2)c1C`, -7.23% (inactive). `CCOC(=O)c1c(NC(=O)CSc2nnc(CNC(=O)c3cc(OC)cc(OC)c3)n2-c2cccc(C)c2)sc2c1CCCC2`: the inhibition was 3.65% (inactive). In the case of `COc1ccccc1NC(=O)N1CCC2(CC1)OCc1cc(SC)cc(C)c1O2`, the inhibition was 1.69% (inactive). In the case of `O=C(Nc1ccccc1F)c1oc2cccnc2c1NC(=O)C1CC1` it was 2.6% (inactive). In the case of `CCN1/C(=C/c2ccc3cc(OC)ccc3[n+]2CC)Sc2c1ccc1c2CCCC1`, the inhibition is 87.9% (active). Under `CCOC(=O)N/N=C/c1ccc(OS(=O)(=O)c2ccc(C)cc2)c(OC)c1` stands 3.61% (inactive); under `CCN(CC)CCOc1ccc(Nc2cc(Nc3ccccc3C(=O)NC)c(C(F)(F)F)cn2)c(OC)c1`, 83.4% (active). In the case of `CCN1CCN(C(=O)c2ccc(OC)cc2OC)CC1` it was 2.8% (inactive); in that of `CCNc1nc(NCCCN2CCCC2=O)c2ncn(-c3ccccc3)c2n1`, 4.42% (inactive); in that of `COc1ccccc1CN(Cc1cc2cccc(C)c2n2nnnc12)C(=O)C1CC1`, 6.49% (inactive).

With `CCOC(=O)c1nnn(CC(=O)Nc2cccc(C)c2)c1C(=O)OCC`, the inhibition is -6.24% (inactive).

In the case of `Cc1cc2nc(-c3ccc(NC(=O)c4cc5ccccc5o4)cc3)oc2cc1C`, the inhibition is -23.6% (inactive).

The values above are taken from PubChem BioAssay AID1259422 (The Scripps Research Institute Molecular Screening Center, 2018).
